The text below walks through data of PubChem BioAssay (EPA / NIEHS).

Calls of active or inactive are those of the source. Rule for the calls: active = hit-call score of the fitted dose curve at least 0.9, where 1 is the maximum; inactive = score below 0.9.

This experiment can be described thus: ATG_VDRE_CIS: Attagene CIS-FACTORIAL HepG2 Assay for human Vitamin D Receptor Element (VDRE) (AID 2282968). Particulars: HepG2 VDRE cis-reporter transcription, actives raise or lower the signal. The protocol:
ATG_CIS is a cell-based, multiplexed-readout assay that uses HepG2, a human liver cell line, with measurements taken at 24 hours after chemical dosing in a 24-well plate.ATG_VDRE_CIS is one of 52 assay component(s) measured or calculated from the ATG_CIS assay. It is designed to make measurements of mRNA induction, a form of inducible reporter, as detected with fluorescence intensity signals by Reverse transcription polymerase chain reaction (RT-PCR) and Capillary electrophoresis technology.Data from the assay component ATG_VDRE_CIS was analyzed into 1 assay endpoint. This assay endpoint, ATG_VDRE_CIS, was analyzed with bidirectional fitting relative to DMSO as the negative control and baseline of activity. Using a type of inducible reporter, measures of mRNA for gain or loss-of-signal activity can be used to understand the reporter gene at the transcription factor-level as they relate to the gene VDR. Furthermore, this assay endpoint can be referred to as a primary readout, because this assay has produced multiple assay endpoints where this one serves a reporter gene function. To generalize the intended target to other relatable targets, this assay endpoint is annotated to the nuclear receptor intended target family, where the subfamily is non-steroidal.
Human liver HepG2 cells are transiently transfected with multiple reporter transcription units (MRTUs) in 6-well plates using FuGene 6 reagent (Roche; 3 ml FuGene/1 mg DNA). The MRTU constructs are regulated by a cis-regulating element (promoter). […] A major difference between the CIS and TRANS system is that in CIS activities of endogenous TFs are measured, whereas the TRANS assay evaluates changes in activities of exogenous, chimeric NR-Gal4 proteins. […] At the end of 24 hour incubation, total RNA was isolated using TriZol reagent (Invitrogen). The isolated RNA is then reverse-transcribed using oligo(dT) primer and Mo-MLV reverse transcriptase (Invitrogen) with DNAse I (Ambion) treatment for 30 min. The one-tenth of the produced cDNA was amplified by PCR using Taq DNA polymerase (Invitrogen) and two reporter sequence-specific primers. The PCR products were fluorescently labeled by primer extension with 6-arboxyfluorescein (6-FAM) 5'-labeled reporter sequence-specific primer (2 min at 95 C, 20 s at 68 C and 10 min at 72 C) and these products were digested with 5U of HpaI (New England Biolabs) for 2h at 37 C. The fragments were purified using Qiaquick PCR columns (Qiagen), analyzed on an ABI 3130xL genetic analyzer (Applied Biosystems) with peak positions identified by using a set of X-rhodamine (ROX)-labeled MapMarker1000 molecular weight standards (BioVentures). The raw capillary electrophoresis data was processed using Attagraph software (Attagene).
With `CN(C)CCOC(C)(c1ccccc1)c1ccccn1` (stereo not given), the result was inactive.

Turning to `COC(=O)c1ccc(C)cc1C1=NC(C)(C(C)C)C(=O)N1` (stereo not given) (tested in a mixture with another compound), the half-maximal activity concentration (AC50) was 26.8 µM (active).

As for `COS(=O)(=O)O`, the molecule was called inactive.

For `CCC(=O)O[C@@H]1C[C@H]2CC[C@]1(C)C2(C)C`, the molecule was classed as inactive.

Regarding `CC(C)(N=C=O)c1cccc(C(C)(C)N=C=O)c1`, the outcome was inactive.

As to `CC(C)OCCO`, the result was inactive.

For the molecule `CC(C)(C)C1=CC(=O)C(C(C)(C)C)=CC1=O`, the AC50 was 19.7 µM (active).

On to `O=[N+]([O-])c1cccc(Cl)c1`, for which the call was inactive.

Turning to `CN(C)c1ccncc1`, the molecule was called inactive.

For `CN1C(=O)c2ccccc2C1=O`, the molecule was called inactive.

On to `Nc1c(S(=O)(=O)O)cc(Br)c2c1C(=O)c1ccccc1C2=O`, for which the AC50 is 72.4 µM (active).

Regarding `CS(C)=O`, the molecule was called inactive.

Regarding `OCCCCC(O)CO` (stereo not given), the result was inactive.

Regarding `CCOC(=O)CCc1ccccc1`, the call was inactive.

Turning to `CCCCCCCCCCCCCCCC(=O)OC/C=C(C)/C=C/C=C(C)/C=C/C1=C(C)CCCC1(C)C`, the AC50 was 2.37 µM (active).

Regarding `CSCCC=O`, the outcome was inactive.

`CC(C)NCC(O)COc1ccc(CC(N)=O)cc1` (stereo not given): the outcome was inactive.

With `O=C1OC(=O)c2c(Br)c(Br)c(Br)c(Br)c21`, the result was inactive.

Consider `C=C[Si]1(C)O[Si](C)(C=C)O[Si](C)(C=C)O[Si](C)(C=C)O1` (stereo not given), for which the call was inactive.

Turning to `Cc1ccc(N)c(S(=O)(=O)O)c1`, the call was inactive.

Take `CC1(C)CCC[C@]2(C)[C@H]3CCO[C@]3(C)CC[C@@H]12`: the molecule was classed as inactive.

Take `O=C1OC2(c3ccccc31)c1ccc(O)c(Br)c1Oc1c2ccc(O)c1Br`: the AC50 was 27.3 µM (active).

Consider `CC(C=O)Cc1ccc(C(C)(C)C)cc1` (stereo not given), for which the call was inactive.

Take `CCCCCCC(C)Nc1ccc(Nc2ccccc2)cc1` (stereo not given): the AC50 is 2.32 µM (active).

Regarding `C=CCN(CC=C)CC=C`, the molecule was called inactive.

Consider `CC(C)C(OC(=O)c1ccccc1)C(C)(C)COC(=O)c1ccccc1` (stereo not given), for which the AC50 is 1.52 µM (active).

As for `CC(C)=CCCC(C)CCOC=O` (stereo not given), the call was inactive.

In the case of `CCc1cc(Cc2cc(CC)cc(C(C)(C)C)c2O)c(O)c(C(C)(C)C)c1`, the AC50 is 4.77 µM (active).

Take `CC(C)CC(C)CC(O)CC(C)C` (stereo not given): the molecule was called inactive.

For `CCCCCC(C)=O`, the molecule was called inactive.

`C=C1CC[C@H](O)C/C1=C/C=C1\CCC[C@]2(C)[C@@H]([C@H](C)/C=C/[C@H](C)C(C)C)CC[C@@H]12`: the molecule was classed as inactive.

Consider `CC(C)(CO)[C@@H](O)C(=O)NCCC(=O)O`, for which the result was inactive.

`CC(C)CCCCCCc1ccc(OCCOCCO)cc1`: the molecule was classed as inactive.

For `CS(=O)(=O)OCCCCOS(C)(=O)=O`, the molecule was classed as inactive.

Consider `COC(C)(C)CCO`, for which the call was inactive.

For `C=C(C)C1CC=C(C)C(=O)C1` (stereo not given), the call was inactive.

Turning to `CCCCOC(=O)CCCCCCCC(=O)OCCCC`, the molecule was called inactive.

For the molecule `CC1(C)C2=CCCC(C)(C)[C@]23CC[C@H]1C3`, the AC50 is 2 µM (active).

For the molecule `CN(C)C(=S)SC(=S)N(C)C`, the call was inactive.

Take `COc1ccccc1N=Nc1c(S(=O)(=O)O)cc2cc(S(=O)(=O)O)cc(NC(C)=O)c2c1O`: the result was inactive.
